Results published in PubChem BioAssay (NCATS).
Inconclusive results are not listed. Calls of active or inactive are those of the source. The call rests on the fitted dose curve; in most records, active means well fitted cell-killing curve with a large enough effect; inconclusive means small, poorly fitted or top-dose-only effect, or effect the other way; inactive means flat fitted curve, though single readings scatter.

Assay: qHTS for Inhibitors of ATXN expression: Validation of Cytotoxic Assay (AID 588349)
Conditions: cytotoxicity counter-screen for ATXN expression inhibitors, cell viability; series mostly up to 57.1 µM
Excerpt: Spinocerebellar ataxia type 2 (SCA2) is a multisystem neurodegenerative disease caused by a dominantly-acting mutation leading to expansion of a polyQ domain in the ataxin-2 protein (ATXN2). SCA2 patients develop progressive ataxia and later lose function in other neuronal systems. Prominent parkinsonian signs develop in some patients. Similar to many neurodegenerative disorders, no symptomatic or disease-modifying treatments are known.
The primary objective of project is to identify compounds inhibiting ATXN2 expression and to test them for efficacy in SCA2 mouse models. To this end, in a collaboration between Dr. Daniel Scoles and scientists at NCGC, a cell-based assay adapted to high-throughput screening has been developed to screen the NIH Molecular Libraries Small Molecule Repository (MLSMR). Confirmed qHTS active compounds will be tested for toxicity against the human neuron-like SH-SY5Y cell line. This line is the parental cell type used to generate the transgenic line used in the primary assay, and so should provide an isogenic control to test the inherent toxicity of qHTS actives.
NIH Chemical Genomics Center [NCGC]
NIH Molecular Libraries Probe Centers Network [MLPCN]
Assay Submitter (PI): Stefan Pulst and Daniel Scoles, University of Utah
HEK293 cultured cells will be dosed with titrated compounds and incubated for 72 hr at 37 degrees C. Toxicity will be assessed using the CellTiter Glo kit (Promega), which uses intracellular ATP concentration as a viability marker.

**Q.** With `COc1ccccc1OCC(O)CN1CCN(CC(=O)Nc2c(C)cccc2C)CC1` (stereo not given) as the compound, how does the outcome read?
**A.** The outcome was “inactive”.

**Q.** For `CN1CCN2c3ccccc3Cc3ccccc3C2C1` (stereo not given), which outcome is on record?
**A.** Its outcome is “inactive”.

**Q.** With `COc1ccc2c(c1)c(CC(=O)O)c(C)n2C(=O)c1ccc(Cl)cc1` as the compound, how does the outcome read?
**A.** The outcome was “inactive”.

**Q.** Which outcome does the source give for `CC12CC3CC(C)(C1)CC(N)(C3)C2` here?
**A.** Its outcome is “inactive”.

**Q.** With `Cc1ccccc1N1C(=O)c2cc(S(N)(=O)=O)c(Cl)cc2NC1C` (stereo not given) as the compound, how does the outcome read?
**A.** Its outcome is “inactive”.

**Q.** For `CN(C)CCC=C1c2ccccc2C=Cc2ccccc21`, which outcome is on record?
**A.** The outcome was “inactive”.

**Q.** With `CCC1(C)CC(=O)NC1=O` (stereo not given) as the compound, how does the outcome read?
**A.** The outcome was “inactive”.

**Q.** Which outcome does the source give for `CN(C)CCOC(c1ccccc1)c1ccccc1` here?
**A.** Its outcome is “inactive”.

**Q.** For `Cc1cc(C(C)(C)C)c(O)c(C)c1CC1=NCCN1`, which outcome is on record?
**A.** The outcome was “inactive”.

**Q.** For `NCCCCCC(=O)O`, which outcome is on record?
**A.** The outcome was “inactive”.

**Q.** With `CN1C2CCC1CC(OC(=O)C(CO)c1ccccc1)C2` (stereo not given) as the compound, how does the outcome read?
**A.** Its outcome is “inactive”.

**Q.** For `CCOC(=O)C(C)(C)Oc1ccc(Cl)cc1`, which outcome is on record?
**A.** Its outcome is “inactive”.

**Q.** With `Cn1c(=O)c2[nH]cnc2n(C)c1=O` as the compound, how does the outcome read?
**A.** The outcome was “inactive”.

**Q.** With `Cc1cnc(C(=O)NCCc2ccc(S(=O)(=O)NC(=O)NC3CCCCC3)cc2)cn1` as the compound, how does the outcome read?
**A.** The outcome was “inactive”.

**Q.** For `CC(C)Cc1ccc(C(C)C(=O)O)cc1` (stereo not given), which outcome is on record?
**A.** Its outcome is “inactive”.

**Q.** For `Nc1nnc(-c2cccc(Cl)c2Cl)c(N)n1`, which outcome is on record?
**A.** The outcome was “inactive”.

**Q.** For `CC(C)NCC(O)COc1ccc(CCOCC2CC2)cc1` (stereo not given), which outcome is on record?
**A.** The outcome was “inactive”.

**Q.** With `NC12CC3CC(CC(C3)C1)C2` as the compound, how does the outcome read?
**A.** Its outcome is “inactive”.

**Q.** Which outcome does the source give for `CCOC(=O)c1ncn2c1CN(C)C(=O)c1cc(F)ccc1-2` here?
**A.** Its outcome is “inactive”.

**Q.** For `O=c1[nH]cc(F)c(=O)[nH]1`, which outcome is on record?
**A.** Its outcome is “inactive”.

**Q.** Which outcome does the source give for `COc1nc(C)nc(Cl)c1NC1=NCCN1` here?
**A.** Its outcome is “inactive”.

**Q.** For `CCc1cccc2c3c([nH]c12)C(CC)(CC(=O)O)OCC3` (stereo not given), which outcome is on record?
**A.** Its outcome is “inactive”.

**Q.** Which outcome does the source give for `O=C(c1ccc(F)cc1)C1CCN(CCn2c(=O)[nH]c3ccccc3c2=O)CC1` here?
**A.** The outcome was “inactive”.

**Q.** With `Clc1ccc(C(c2ccccc2Cl)C(Cl)Cl)cc1` (stereo not given) as the compound, how does the outcome read?
**A.** The outcome was “inactive”.

**Q.** Which outcome does the source give for `O=C1N(c2ccccc2)c2ccccc2C1(Cc1ccncc1)Cc1ccncc1` here?
**A.** Its outcome is “inactive”.

**Q.** For `Nc1ccn([C@H]2CC[C@@H](CO)O2)c(=O)n1`, which outcome is on record?
**A.** The outcome was “inactive”.

**Q.** For `NC(CO)C(=O)NNCc1ccc(O)c(O)c1O` (stereo not given), which outcome is on record?
**A.** Its outcome is “inactive”.

**Q.** With `N[C@@H](Cc1c[nH]c2ccc(O)cc12)C(=O)O` as the compound, how does the outcome read?
**A.** The outcome was “inactive”.

**Q.** For `CC[N+](CC)(CC)CCOc1cccc(OCC[N+](CC)(CC)CC)c1OCC[N+](CC)(CC)CC`, which outcome is on record?
**A.** The outcome was “inactive”.

**Q.** Which outcome does the source give for `Cc1cc(C(C)(C)C)cc(C)c1CC1=NCCN1` here?
**A.** The outcome was “inactive”.

**Q.** For `O=C(C1CCCCC1)N1CC(=O)N2CCc3ccccc3C2C1` (stereo not given), which outcome is on record?
**A.** Its outcome is “inactive”.

**Q.** For `Nc1c2c(nc3ccccc13)CCCC2`, which outcome is on record?
**A.** Its outcome is “inactive”.

**Q.** For `C[C@H]1c2cccc(O)c2C(O)=C2C(=O)[C@]3(O)C(O)=C(C(N)=O)C(=O)[C@@H](N(C)C)[C@@H]3[C@@H](O)[C@@H]21`, which outcome is on record?
**A.** Its outcome is “inactive”.

**Q.** For `CCN1CCCC1CNC(=O)c1cc(S(=O)(=O)CC)c(N)cc1OC` (stereo not given), which outcome is on record?
**A.** Its outcome is “inactive”.

**Q.** With `CCC1(c2ccccc2)C(=O)NCNC1=O` as the compound, how does the outcome read?
**A.** The outcome was “inactive”.

**Q.** Which outcome does the source give for `CC1COc2c(N3CCN(C)CC3)c(F)cc3c(=O)c(C(=O)O)cn1c23` (stereo not given) here?
**A.** Its outcome is “inactive”.

**Q.** For `Cc1cn([C@H]2C[C@H](N=[N+]=[N-])[C@@H](CO)O2)c(=O)[nH]c1=O`, which outcome is on record?
**A.** The outcome was “inactive”.

**Q.** With `Cn1cnc2c1c(=O)[nH]c(=O)n2C` as the compound, how does the outcome read?
**A.** Its outcome is “inactive”.

**Q.** With `CN1CCC(=C2c3ccccc3CC(=O)c3sccc32)CC1` as the compound, how does the outcome read?
**A.** The outcome was “inactive”.

**Q.** With `CC(COc1ccccc1)N(CCCl)Cc1ccccc1` (stereo not given) as the compound, how does the outcome read?
**A.** The outcome was “inactive”.
